The results in this text go back to PubChem BioAssay (Tox21).

Structures are written as SMILES. Where “and” joins values, the source holds several entries; their conditions need not be identical. Identical values can stand only once. Some structures have more than one record in an assay (separate samples or runs), and their calls can disagree. Values without a mark were called inactive. A call without a number means that no potency is given here. Calls of active or inactive are those of the source. Calls come from the whole dose curve; as a rule, active = well fitted activation curve with a large enough effect in the signal ratio in the repeat runs (not every such curve was filed as active); inconclusive = weak or mixed curves, or effect the other way; inactive = no such curve, though single readings can be large or run the other way; the % refers to the signal ratio.
Potency is the fitted concentration of half-maximal effect.

In one experiment the target is Glucocorticoid receptor (Homo sapiens) (UniProt P04150). Briefly: qHTS assay to identify small molecule agonists of the glucocorticoid receptor (GR) signaling pathway (AID 720691). To be noted: GR-bla HeLa, beta-lactamase reporter ratio, 18 h; activation: at 62.4 µM (top of the series) unless noted. The source says: U.S. Tox21 Program National Center for Advancing Translational Sciences [NCATS] NIH Chemical Genomics Center [NCGC] U.S. Environmental Protection Agency [EPA] National Institutes of Environmental Health Sciences [NIEHS] National Toxicology Program [NTP] U.S. Food and Drug Administration [FDA] Tox21 Assay Overview: The Glucocorticoid receptor (GR) is one of the members of the nuclear receptor family of ligand-dependent transcription factors. GR plays a critical role in carbohydrate, protein and lipid metabolisms and programmed cell death. CellSensor GR-bla HeLa cell line (Invitrogen) contains a beta-lactamase reporter gene under the control of the glucocorticoid response element stably integrated into HeLa cells, a cervical cancer cell line that expresses glucocorticoid receptor. The activation of the reporter gene under culture conditions can be detected by fluorescence intensity. This cell line has been used to screen the Tox21 10K compound library and to identify the compounds that activate the GR signaling.
Chain of Glucocorticoid receptor (Homo sapiens) (P04150 whole entry, looked up): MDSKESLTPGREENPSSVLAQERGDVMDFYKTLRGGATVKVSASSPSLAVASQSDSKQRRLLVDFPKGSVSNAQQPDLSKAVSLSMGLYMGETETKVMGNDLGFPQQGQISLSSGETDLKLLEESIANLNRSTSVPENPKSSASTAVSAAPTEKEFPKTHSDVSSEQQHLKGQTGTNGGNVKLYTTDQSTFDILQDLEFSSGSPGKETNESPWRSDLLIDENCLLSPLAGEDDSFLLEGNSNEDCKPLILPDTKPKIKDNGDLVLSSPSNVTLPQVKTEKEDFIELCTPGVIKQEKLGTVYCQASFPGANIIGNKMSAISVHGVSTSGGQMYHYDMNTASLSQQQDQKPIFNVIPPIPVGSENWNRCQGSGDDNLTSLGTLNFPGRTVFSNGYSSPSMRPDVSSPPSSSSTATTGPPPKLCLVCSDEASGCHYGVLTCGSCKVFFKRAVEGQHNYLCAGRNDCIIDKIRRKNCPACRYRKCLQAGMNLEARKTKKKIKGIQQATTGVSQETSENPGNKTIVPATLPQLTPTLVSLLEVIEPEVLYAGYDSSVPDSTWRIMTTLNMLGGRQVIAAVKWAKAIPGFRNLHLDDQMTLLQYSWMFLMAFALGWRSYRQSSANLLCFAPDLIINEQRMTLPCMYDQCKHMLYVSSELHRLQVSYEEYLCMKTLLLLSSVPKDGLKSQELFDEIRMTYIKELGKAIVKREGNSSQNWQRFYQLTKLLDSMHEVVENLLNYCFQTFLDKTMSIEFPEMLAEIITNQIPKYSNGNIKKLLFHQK
Tox21 Assay Protocol Summary: The GR-bla HeLa cells were dispensed at 1500 cells/6 ul/well in 1536-well black wall/clear bottom plates using a Multidrop Combi (ThermoFisher Scientific, Waltham, MA) dispenser. After the assay plates were incubated at a 37 C/5% CO2 incubator for 4 hours, 23 nL of compounds dissolved in DMSO, positive controls or DMSO only was transferred to the assay plate by a pintool station (Kalypsys, San Diego, CA). The plates were incubated at 37 C for 18 hours. After 1 uL of LiveBLAzerTM B/G FRET substrate was added using a Flying Reagent Dispenser (Aurora Discovery, San Diego, CA), the plates were incubated at room temperature for 2 hours, and fluorescence intensity was measured by an Envision plate reader (PerkinElmer, Shelton, CT).
(In general: In qHTS, concentration-response curves come from the screen itself.)
Consider `CN(C)c1cccc(O)c1`, for which the Potency entry is “inactive”. `CC(=O)Nc1ccc(C(=O)O)cc1`: the Potency entry was “inactive”. The same measure, in the same setting: the same measure for `OCC1CCCO1` (stereo not given): “inactive”; for `CC1COc2ccccc2N1C(=O)C(Cl)Cl` (stereo not given): “inactive”; for `Clc1ccc(Cl)c(Cl)c1Cl`: “inactive”.

As for `C=C(C)C(=O)OCCCCCCCCCCCC`, the Potency result is “inactive”. Take `CN(C)c1ccc(C(=N)c2ccc(N(C)C)cc2)cc1`: the Potency result is “inactive”. Same read-out and setting: to `Cc1ccc(N)c(S(=O)(=O)O)c1` belongs “inactive”; to `C[C@@H](O)[C@H]1C(=O)N2C(C(=O)O)=C(S[C@@H]3CN[C@H](C(=O)N(C)C)C3)[C@H](C)[C@H]12`, “inactive”. For `COC(=O)Nc1nc2ccc(Sc3ccccc3)cc2[nH]1`, the activation is 2.86% [inconclusive] [at 29.2 µM] (active). Turning to `CCCCC(CC)COC(=O)/C=C\C(=O)OCC(CC)CCCC` (stereo not given), the Potency result was “inactive”. Same read-out and setting: to `CS(=O)(=O)c1ccc([C@@H](O)[C@@H](CO)NC(=O)C(Cl)Cl)cc1` belongs “inactive”; to `Oc1c(Cl)cc(Cl)c(Cl)c1Cl`, “inactive”. Consider `CCOC(=O)C1OC1c1ccccc1` (stereo not given), for which the Potency entry is “inactive”. Regarding `C=C(C)C(=O)OCCCCCC`, the Potency result is “inactive”. On to `CCC(=O)O`, for which the Potency entry was “inactive”. Still for that read-out and setting: the same measure for `NC(=O)/N=N/C(N)=O`: “inactive”; for `CCCCCCCCC`: “inactive”; for `NCc1cccc(CN)c1`: “inactive”. Still for that read-out and setting: to `Oc1ccc2ccccc2c1` belongs “inactive”. The same measure, in the same setting: to `CCOC(=O)[C@H](CCc1ccccc1)N[C@@H](C)C(=O)N1Cc2ccccc2C[C@H]1C(=O)O` belongs “inactive”; to `O=C(Oc1ccccc1)c1ccc(O)cc1`, “inactive”. `NCCNCCNCCNCCN`: the Potency result is “inactive”.

In the case of `CCCCOCCOCCOC(=O)CCCCC(=O)OCCOCCOCCCC`, the Potency result was “inactive”. As for `CC1(C)O[C@@H]2C[C@H]3[C@@H]4C[C@H](F)C5=CC(=O)CC[C@]5(C)[C@H]4[C@@H](O)C[C@]3(C)[C@]2(C(=O)CO)O1`, the Potency was 18.2 nM [inconclusive] (active) and 3.9 nM (active).

On to `C=C(C)C(=O)OCCC[Si](OC)(OC)OC`, for which the Potency entry is “inactive”. Same read-out and setting: to `CC(C)(C)C(=O)C1C(=O)c2ccccc2C1=O` belongs “inactive”. On the same count and under the same terms, the same measure for `OCC#CCO`: “inactive”; for `Cc1cc(Cc2ccc(N)c(C)c2)ccc1N`: “inactive”. Same read-out and setting: to `CCCCCCCCCC(=O)O` belongs “inactive”. For the compound `O=Nc1ccc(O)cc1`, the Potency entry is “inactive”. For the compound `CCCCCCCCCCCCOCC1CO1` (stereo not given), the Potency result is “inactive”. For the compound `COCC(=O)O`, the Potency entry is “inactive”. On to `Cc1cc(=O)[nH]c(C(C)C)n1`, for which the Potency entry is “inactive”. `C=C1CC[C@H](O)CC1=C/C=C1\CCC[C@]2(C)[C@@H]([C@H](C)/C=C/[C@H](C)C(C)C)CC[C@@H]12`: the Potency entry was “inactive”.

Consider `Oc1ccc(OCc2ccccc2)cc1`, for which the Potency entry was “inactive”. As to `O=C1N=C(O)CN1/N=C/c1ccc(-c2ccc([N+](=O)[O-])cc2)o1`, the Potency entry was “inactive”. In the case of `Cc1cc(NS(=O)(=O)c2ccc(N)cc2)no1`, the Potency result was “inactive”. As for `CC(C)Cc1ccccc1`, the Potency result was “inactive”.

The same experiment, now with this note: GR-bla HeLa, beta-lactamase reporter ratio, 18 h; at 62.4 µM (top of the series).
For the compound `COC(=O)Nc1nc2ccc(Sc3ccccc3)cc2[nH]1`, the activation was 2.36%.
